Test [1] concerns the target Alpha-galactosidase (Coffea arabica) (UniProt Q42656). Put plainly: Counterscreen for Glucocerebrosidase Inhibitors: qHTS Assay for Coffee Bean alpha-Galactosidase at pH 4.5 (AID 957).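 Note: plate controls were enzyme alone for no effect and no enzyme for full effect.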 In short, it runs like this:
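Quantitative HTS of compounds (0.7 nM to 77 uM) against coffee bean alpha-galactosidase at pH 4.5, measuring 4-methylumbelliferone fluorescence released from 80 uM substrate.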
Background: Counterscreens check selectivity or assay interference.

For test [2] the target is unchanged. Put plainly: Counterscreen for Glucocerebrosidase Inhibitors: qHTS Assay for Coffee Bean alpha-Galactosidase at pH 5.9 (AID 998).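 Note: plate controls were uninhibited enzyme for no effect and no-enzyme basal signal for full effect.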 In short, it runs like this: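 Fluorogenic 4-MU substrate hydrolysis, 80 uM substrate and 2 nM coffee bean alpha-galactosidase, pH 5.9 citrate buffer, 20 min at room temperature, then NaOH/glycine stop. Titration 0.7 nM–77 uM, normalized to no-enzyme and enzyme controls, AC50 via Hill equation.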

The nature of test [3]: High Content Imaging Cell-Based qHTS for Inhibitors of the mTORC1 Signaling Pathway in MEF (Tsc2-/-, p53-/-) Cells (AID 2666).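 Note: percent of cells scored positive for phospho-rpS6 Ser235/236 immunostaining by imaging; potency is the fitted concentration of half-maximal effect.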 In short, it runs like this:
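Tsc2-/-, p53-/- MEFs (empty-vector stable) grown in DMEM + 10% FBS were exposed to compounds for 24 hrs at 37 degree Celsius, fixed, and stained with Alexa-488 anti-phospho-rpS6 Ser235/236 plus Hoechst. Imaging gave the percentage of positive cells per well.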

Test [4] is described as follows: High Content Imaging Cell-Based qHTS for Inhibitors of the mTORC1 Signaling Pathway in MEF Cells (AID 2667). Note: potency is the fitted concentration of half-maximal effect. In short, it runs like this:
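Tsc2-/-, p53-/- MEFs stably re-expressing WT Tsc2, grown in DMEM + 10% FBS, were treated with compounds for 24 hrs at 37 degree Celsius, fixed, and stained with Alexa-488 phospho-rpS6 Ser235/236 antibody plus Hoechst; results given as % positive cells.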
For orientation: Quantitative high-throughput screening tests each substance at several concentrations.

The nature of test [5]: Validation screen for inhibitors of Lassa infection (AID 463096; calls by dose curve; note: potency is the fitted concentration of half-maximal effect).
Test [6] deals with M-phase phosphoprotein 8 (Homo sapiens) (UniProt Q99549). The test is described as follows: qHTS Validation Assay for Inhibitors for MPP8 Chromodomain Interactions with Methylated Histone Tails (AID 488949). Note: top concentration of the series differs between compounds; % is set by controls: 0 for no effect and ±100 for the full control effect; nearly all actives have a fitted effect of over 55% in size. In short, it runs like this:
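MPP8 (50 nM) was pre-bound to 50 nM biotinylated H3(1-18)K9me3 peptide in PBS pH 7.4 with 0.01% Tween-20. Compounds were then added for 30 min at room temperature, and complex disruption was read by AlphaScreen with streptavidin donor and nickel-chelate acceptor beads.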

In test [7] the target is Glutaminase kidney isoform, mitochondrial (Homo sapiens) (UniProt O94925). Put plainly: qHTS for Inhibitors of Glutaminase (GLS): LOPAC Validation (AID 624146).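 Note: glutamate product detected by oxidase and peroxidase coupled Amplex red fluorescence gain; % is set by controls: 0 for no effect and ±100 for the full control effect; nearly all actives have a fitted effect of over 60% in size.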 In short, it runs like this: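 Compounds were pin-transferred onto hKGA, after which L-glutamine (1 mM solution) and a detection mix of glutamate oxidase, HRP and Amplex Red were added. Initial and 30 min RT fluorescence reads were collected.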

The target of test [8] is Peroxisome proliferator-activated receptor delta (Homo sapiens) (UniProt Q03181). The test is described as follows: qHTS assay for small molecule agonists of peroxisome proliferator-activated receptor delta signaling (AID 588534; calls by dose curve;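 note: 0% = DMSO basal wells and 100% = positive control agonist at 10 µM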). In outline: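 EC50 and efficacy values derive from Hill fits of a concentration series in a beta-lactamase reporter cell assay. Exposure is 18 hrs at 37 C, with CCF4 fluorescence as the readout.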

Test [9] in a line: qHTS profiling of the MIPE4 collection as inhibitors of Plasmodium falciparum (3D7) proliferation (AID 743344; call rule not given here;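 note: scaled between DMSO vehicle wells and 0.29 µM artemisinin as full inhibition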). The settings on record: P. falciparum 3D7 in erythrocytes, SYBR Green DNA fluorescence, 72 h; at 28.5 µM (top of the series) unless noted. In short, it runs like this:
(§1)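 Parasite DNA was quantified by SYBR Green I fluorescence (ex 485, em 535 nm) after overnight lysis in saponin/Triton buffer at room temperature. Cultures at 0.3% parasitemia and 2.5% hematocrit were first exposed to compound for 72 h at 37 C; signals were normalised to artemisinin (0.29 uM) and vehicle wells.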

Test [10] can be described thus: qHTS profiling of the MIPE4 collection as inhibitors of Plasmodium falciparum (DD2) proliferation (AID 743345; call rule not given here). The settings on record: P. falciparum Dd2 in erythrocytes, SYBR Green DNA, 72 h; at 28.5 µM (top of the series) unless noted. In outline: as §1
Test [11] can be described thus: qHTS profiling of the MIPE4 collection as inhibitors of Plasmodium falciparum (DD2) proliferation (Rep 2) (AID 743346; call rule not given here). As to conditions: P. falciparum Dd2 in erythrocytes, SYBR Green DNA, 72 h; at 28.5 µM (top of the series) unless noted. In short, it runs like this:
as §1

The nature of test [12]: Primary qHTS for inhibitors of SARS-S pseudo-typed particle cell entry (AID 1479145; calls by dose curve; note: % is set by controls: 0 for no effect and ±100 for the full control effect; nearly all actives have a fitted effect of over 45% in size).
Test [13] is described as follows: Primary qHTS for Huh7 cytotoxicity: counterscreen for inhibitors of MERS-S pseudotyped particle cell entry (AID 1479147; calls by dose curve). The settings on record: outcome: dose series up to 57.1 µM unless noted.
Test [14] in a line: Primary qHTS for inhibitors of MERS-S pseudo-typed particle cell entry (AID 1479149; calls by dose curve; note: nearly all actives have a fitted effect of over 60% in size).
Test [15] is described as follows: Primary qHTS for Vero E6 cytotoxicity: counterscreen for inhibitors of SARS-S pseudo-typed particle cell entry (AID 1479150; calls by dose curve; note: % is set by controls: 0 for no effect and ±100 for the full control effect). The settings on record: outcome: dose series up to 57.1 µM unless noted.
Test [16] can be described thus: Confirmatory qHTS to identify inhibitors of SARS-CoV-2 cell entry (AID 1645844; calls by dose curve; note: potency is the fitted concentration of half-maximal effect; nearly all actives have a fitted effect of over 45% in size). In short, it runs like this: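 Luminescence entry read-out after 48 h: spike-pseudotyped MLV particles (Wuhan-Hu-1, 19-aa C-terminal truncation) added to compound-pretreated (1 h) HEK293-ACE2 cells; Data were normalised to bald PP and spike PP wells.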
Test [17] in a line: Confirmatory qHTS for VERO E6 Cytotoxicity Assay: Counterscreen for SARS-CoV-2 CPE Assay (AID 1508605; calls by dose curve; note: % is set by controls: 0 for no effect and ±100 for the full control effect; nearly all actives have a fitted effect of over 60% in size).
For a further test, the target named is Furin (Homo sapiens) (UniProt P09958). Put plainly: Furin counterscreen qHTS for Zika virus inhibitors (AID 1347149). Note: nearly all actives have a fitted effect of over 70% in size. Note: potency is the fitted concentration of half-maximal effect. In short, it runs like this: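 Counterscreen measures cleavage of 2 microM BOC-RVRR-AMC, below its ~15 microM Km, by 5 nM full-length human furin at pH 7.0 after a 15-min compound preincubation. Inhibition derives from the 15-min fluorescence increase at 37C.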

Test [18] relates to Zika virus NS2B-NS3 protease (unlinked). Put plainly: Optimization of GU AMC qHTS for Zika virus inhibitors: Unlinked NS2B-NS3 protease assay (AID 1347151).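 Note: 0% = no-inhibitor control and -100% = no-enzyme control; nearly all actives have a fitted effect of over 80% in size.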 In outline:
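Noncovalent NS2B hydrophilic domain–NS3 protease complex (25 nM final) in 10 mM Tris-HCl pH 8.0, 0.01% Tween 20; AMC substrate, room temperature 15 min (~20% conversion); fluorescence change normalized, 4-parameter Hill fit.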

Test [19] in a line: Vero cells viability qHTS for Zika virus inhibitors (AID 1347167). Note: % is set by controls: 0 for no effect and ±100 for the full control effect. In outline:
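Luminescent ATP readout (CellTiter Glo) after 30 min at 37 degrees C gives viability; cells in DMEM + 4% FBS were treated 24 to 48 hours with compound, following overnight attachment.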

A short description of test [20]: Tertiary RLuc qRT-PCR qHTS assay for Zika virus inhibitors (AID 1347169). Note: potency is the fitted concentration of half-maximal effect; nearly all actives have a fitted effect of over 55% in size. In outline: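 Vero cells (1,000/well) infected with recombinant ZIKV-RLuc (Cambodian) at MOI 1-2 after compound addition, 48-72 hrs at 37 degrees C. Live-cell Renilla luciferase substrate added; luminescence read after 1-1.5 hrs.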
Test [21] deals with Zika virus NS2B-NS3 protease. The test is described as follows: Primary screen GU AMC qHTS for Zika virus inhibitors (AID 1347154).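 Note: 0% = no-inhibitor control and -100% = no-enzyme control; nearly all actives have a fitted effect of over 70% in size.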 In short, it runs like this: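 Fluorogenic AMC-substrate cleavage by noncovalent NS2B-NS3 protease complex (25 nM, pH 8.0 Tris buffer with Tween 20) followed for 15 minutes at room temperature (~20% conversion). Percent inhibition from ex340/em450 signal change, fitted by 4-parameter Hill equation.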

Test [22] is described as follows: Primary qHTS for small molecule stabilizers of the endoplasmic reticulum resident proteome: Secreted ER Calcium Modulated Protein (SERCaMP) assay (AID 1508630). Note: % is set by controls: 0 for no effect and ±100 for the full control effect. In short, it runs like this:
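The SH-SY5Y reporter protocol was run at 3 concentrations up to 38.3 uM (primary) or 11 concentrations (follow-up): 16 h compound, 100 nM thapsigargin for 4 h, then extracellular luciferase luminescence.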

For test [23], the target named is Nucleoprotein (Lymphocytic choriomeningitis virus (strain Armstrong)) (UniProt P09992). Put plainly: qHTS for Inhibitors of the Functional Ribonucleoprotein Complex (vRNP) of Lymphocytic Choriomeningitis Arenaviruses (LCMV): LCMV Primary Screen - GLuc reporter signal (AID 1347086; calls by dose curve; note: % is set by controls: 0 for no effect and ±100 for the full control effect; nearly all actives have a fitted effect of over 70% in size).
The nature of test [24]: Cytotoxicity counterscreen for inhibitors of SARS-CoV-2 cell entry (AID 1645845; calls by dose curve; note: % is set by controls: 0 for no effect and ±100 for the full control effect; nearly all actives have a fitted effect of over 50% in size). In outline:
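ATP-content luminescence (ATPLite 1step, 15 min RT) read after 48 h compound exposure of Expi293F cells stably expressing human ACE2; normalized to cells-only wells and media-only wells.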

In test [25] the test system is Zika virus NS2B-NS3 protease (linked construct). The test is described as follows: Confirmatory screen NINDS AMC qHTS for Zika virus inhibitors (AID 1347152). Note: potency is the fitted concentration of half-maximal effect; nearly all actives have a fitted effect of over 70% in size. In outline: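 Linked NS2B-NS3 protease, 1 nM, in 10 mM Tris-HCl pH 8.0, 0.01% Tween 20; compounds preincubated 15 min at room temperature. Nle-KRR-AMC 10 microM (Km 18.3 µM); 15-min fluorescence change (340/450 nm) fitted to 4-parameter Hill.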

The test system of test [26] is Zika virus NS2B-NS3 protease (unlinked complex). The test is described as follows: Confirmatory screen GU AMC qHTS for Zika virus inhibitors (AID 1347153). In outline: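 Noncovalent NS2B hydrophilic domain/NS3 protease complex (25 nM) in 10 mM Tris-HCl pH 8.0, 0.01% Tween 20 was preincubated 15 min at room temperature with compounds. Then 10 µM AMC substrate (Km 18.3 µM) was added; fluorescence was read over 15 min and fitted to a 4-parameter Hill equation.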

Test [27] in a line: Confirmatory screen NINDS Rhodamine qHTS for Zika virus inhibitors (AID 1347161). Note: potency is the fitted concentration of half-maximal effect; nearly all actives have a fitted effect of over 60% in size. In outline: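 Kinetic fluorescence (Ex 480 nm, Em 540 nm) over 15 min with 1.5 microM Rhodamine110 peptide and 25 nM linked protease.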
In test [28] the test system is Zika virus NS2B-NS3 protease (linked construct). Put plainly: 384 well plate NINDS Rhodamine confirmatory qHTS for Zika virus inhibitors (AID 1347164).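 Note: fluorescence from protease cleavage of Ac-LKRR-rhodamine 110 substrate; potency is the fitted concentration of half-maximal effect; nearly all actives have a fitted effect of over 65% in size.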 In outline: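 Linked NS2B-NS3 protease (final 5, 30 or 60 nM) preincubated ~15 minutes with compounds, then 10 microM Ac-LKRR-Rhodamine 110 added. Fluorescence (485/538 nm) read after 25 minutes at room temperature, normalized to no-enzyme and no-inhibitor controls.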

Molecules are shown by their SMILES. Inconclusive results are not listed. Calls of active or inactive are those of the source. Unless noted, calls come from the whole dose curve; as a rule, active = well fitted curve in the direction sought with a large enough effect; inconclusive = small, poorly fitted or top-dose-only effect, or another doubt; inactive = no such curve, though single readings can be large; an effect the other way counts as inactive or inconclusive.

Sequence of Furin (Homo sapiens) (P09958 whole entry, looked up): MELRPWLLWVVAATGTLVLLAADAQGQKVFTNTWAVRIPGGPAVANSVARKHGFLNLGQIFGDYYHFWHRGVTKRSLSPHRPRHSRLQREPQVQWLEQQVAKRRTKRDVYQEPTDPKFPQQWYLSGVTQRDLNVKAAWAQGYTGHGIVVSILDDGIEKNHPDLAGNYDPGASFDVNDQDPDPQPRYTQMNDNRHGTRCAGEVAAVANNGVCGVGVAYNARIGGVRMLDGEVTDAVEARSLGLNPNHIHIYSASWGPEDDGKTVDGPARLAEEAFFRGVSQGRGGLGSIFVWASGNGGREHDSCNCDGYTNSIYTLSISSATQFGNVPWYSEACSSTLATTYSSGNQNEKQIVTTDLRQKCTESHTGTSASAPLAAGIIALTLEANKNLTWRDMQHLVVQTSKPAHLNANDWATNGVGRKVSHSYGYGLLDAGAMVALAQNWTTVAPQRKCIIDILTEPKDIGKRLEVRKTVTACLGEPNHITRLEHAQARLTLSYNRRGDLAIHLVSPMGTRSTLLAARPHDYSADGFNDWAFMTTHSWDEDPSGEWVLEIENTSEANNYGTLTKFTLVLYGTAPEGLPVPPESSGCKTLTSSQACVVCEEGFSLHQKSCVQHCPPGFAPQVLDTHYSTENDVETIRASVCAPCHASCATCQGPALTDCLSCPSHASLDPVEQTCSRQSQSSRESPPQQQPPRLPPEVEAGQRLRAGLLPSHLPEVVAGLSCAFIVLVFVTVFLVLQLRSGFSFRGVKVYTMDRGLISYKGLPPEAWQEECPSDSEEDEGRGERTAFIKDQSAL
Sequence of Alpha-galactosidase (Coffea arabica) (Q42656 whole entry, looked up): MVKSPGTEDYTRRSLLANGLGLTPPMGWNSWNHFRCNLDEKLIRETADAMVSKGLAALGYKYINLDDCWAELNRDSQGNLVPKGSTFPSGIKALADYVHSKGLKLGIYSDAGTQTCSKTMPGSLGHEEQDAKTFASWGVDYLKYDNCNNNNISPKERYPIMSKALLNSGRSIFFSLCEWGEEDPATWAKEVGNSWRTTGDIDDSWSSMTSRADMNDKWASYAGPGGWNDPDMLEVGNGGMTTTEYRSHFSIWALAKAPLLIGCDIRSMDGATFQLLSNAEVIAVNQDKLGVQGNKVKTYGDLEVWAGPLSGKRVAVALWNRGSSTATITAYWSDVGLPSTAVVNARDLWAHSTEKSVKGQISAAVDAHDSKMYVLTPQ
Sequence of Nucleoprotein (Lymphocytic choriomeningitis virus (strain Armstrong)) (P09992 whole entry, looked up): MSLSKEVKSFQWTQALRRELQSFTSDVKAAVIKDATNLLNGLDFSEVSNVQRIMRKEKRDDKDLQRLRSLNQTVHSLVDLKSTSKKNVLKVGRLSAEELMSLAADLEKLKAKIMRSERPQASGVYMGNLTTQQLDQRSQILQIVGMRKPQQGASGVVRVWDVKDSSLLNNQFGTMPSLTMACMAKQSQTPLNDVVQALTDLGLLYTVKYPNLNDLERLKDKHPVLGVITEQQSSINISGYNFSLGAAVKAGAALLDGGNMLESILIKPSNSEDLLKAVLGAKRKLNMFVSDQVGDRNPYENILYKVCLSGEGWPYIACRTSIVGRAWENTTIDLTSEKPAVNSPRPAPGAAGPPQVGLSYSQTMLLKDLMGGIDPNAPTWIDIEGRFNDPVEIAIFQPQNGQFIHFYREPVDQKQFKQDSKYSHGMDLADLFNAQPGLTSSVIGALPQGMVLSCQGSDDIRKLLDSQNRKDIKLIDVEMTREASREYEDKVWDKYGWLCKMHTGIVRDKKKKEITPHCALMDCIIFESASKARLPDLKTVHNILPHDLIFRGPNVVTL
Sequence of Peroxisome proliferator-activated receptor delta (Homo sapiens) (Q03181 whole entry, looked up): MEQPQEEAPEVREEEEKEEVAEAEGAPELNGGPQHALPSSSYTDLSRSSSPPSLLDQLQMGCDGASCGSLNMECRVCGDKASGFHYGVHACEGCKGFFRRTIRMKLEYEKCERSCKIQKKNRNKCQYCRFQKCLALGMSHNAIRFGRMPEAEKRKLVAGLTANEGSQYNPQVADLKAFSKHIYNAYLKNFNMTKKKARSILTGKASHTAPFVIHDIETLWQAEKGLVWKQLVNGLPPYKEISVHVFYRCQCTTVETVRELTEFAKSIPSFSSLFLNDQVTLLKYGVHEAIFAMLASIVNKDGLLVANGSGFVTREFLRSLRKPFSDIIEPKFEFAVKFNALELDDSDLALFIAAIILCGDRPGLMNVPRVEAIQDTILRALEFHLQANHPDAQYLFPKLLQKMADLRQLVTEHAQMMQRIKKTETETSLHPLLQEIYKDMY
Sequence of Glutaminase kidney isoform, mitochondrial (Homo sapiens) (O94925 whole entry, looked up, canonical isoform): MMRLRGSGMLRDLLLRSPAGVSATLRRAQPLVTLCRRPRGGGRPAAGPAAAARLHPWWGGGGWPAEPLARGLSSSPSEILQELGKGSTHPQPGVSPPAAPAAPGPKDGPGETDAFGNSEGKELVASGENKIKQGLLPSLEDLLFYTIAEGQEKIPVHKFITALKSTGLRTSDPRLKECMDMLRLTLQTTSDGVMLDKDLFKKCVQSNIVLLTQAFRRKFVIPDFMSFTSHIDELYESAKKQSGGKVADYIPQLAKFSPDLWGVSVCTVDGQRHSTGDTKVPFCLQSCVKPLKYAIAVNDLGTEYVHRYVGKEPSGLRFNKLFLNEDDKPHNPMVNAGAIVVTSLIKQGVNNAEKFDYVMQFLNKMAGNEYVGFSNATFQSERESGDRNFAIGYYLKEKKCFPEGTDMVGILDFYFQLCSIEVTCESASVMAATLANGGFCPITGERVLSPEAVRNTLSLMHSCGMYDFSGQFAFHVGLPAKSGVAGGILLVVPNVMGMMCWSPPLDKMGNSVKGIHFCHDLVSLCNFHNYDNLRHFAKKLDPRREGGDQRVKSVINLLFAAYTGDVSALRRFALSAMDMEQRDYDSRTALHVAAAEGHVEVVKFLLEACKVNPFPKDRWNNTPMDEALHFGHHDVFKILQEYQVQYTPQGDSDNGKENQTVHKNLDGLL
Sequence of M-phase phosphoprotein 8 (Homo sapiens) (Q99549 whole entry, looked up): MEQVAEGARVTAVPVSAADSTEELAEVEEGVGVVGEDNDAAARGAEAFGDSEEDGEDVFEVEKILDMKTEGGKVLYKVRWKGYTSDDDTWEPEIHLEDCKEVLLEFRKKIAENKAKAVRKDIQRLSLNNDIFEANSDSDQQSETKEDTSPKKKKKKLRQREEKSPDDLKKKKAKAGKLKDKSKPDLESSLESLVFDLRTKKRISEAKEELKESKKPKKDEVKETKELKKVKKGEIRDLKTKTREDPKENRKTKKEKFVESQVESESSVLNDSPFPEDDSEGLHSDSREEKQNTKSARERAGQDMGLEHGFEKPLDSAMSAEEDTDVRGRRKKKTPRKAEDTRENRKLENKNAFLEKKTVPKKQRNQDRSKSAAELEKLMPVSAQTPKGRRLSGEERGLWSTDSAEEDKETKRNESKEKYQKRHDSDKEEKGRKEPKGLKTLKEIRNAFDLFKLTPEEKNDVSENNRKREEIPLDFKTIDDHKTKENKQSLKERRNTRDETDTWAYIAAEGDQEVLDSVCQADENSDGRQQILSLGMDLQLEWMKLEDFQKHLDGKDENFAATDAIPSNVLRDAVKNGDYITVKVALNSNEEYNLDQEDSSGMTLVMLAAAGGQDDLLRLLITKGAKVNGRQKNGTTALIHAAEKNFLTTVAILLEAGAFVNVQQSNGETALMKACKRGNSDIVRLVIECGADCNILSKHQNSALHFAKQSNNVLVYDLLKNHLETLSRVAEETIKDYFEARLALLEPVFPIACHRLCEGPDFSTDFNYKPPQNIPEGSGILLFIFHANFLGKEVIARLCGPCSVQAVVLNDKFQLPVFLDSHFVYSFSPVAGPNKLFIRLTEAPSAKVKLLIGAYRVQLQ

On to `O=C1Cc2c([nH]c3ccc(Br)cc23)-c2ccccc2N1`, for which the molecule was called inactive in test [1] and in test [2].

For the molecule `CC12C(=O)OC(=O)C1(C)C1CCC2O1` (centres undefined), the Potency was 9.27 µM (active) in test [3], 4.65 µM (active) in [4] and 10 µM (active) in [5]. For the same molecule, in test [6], the Potency result was “inactive”. Further, in test [7], the molecule was classed as inactive.

With `Cc1cccc(O)c1C`, the Potency result in test [8] was “inactive”.

`COc1ccc2cc1Oc1ccc(cc1)C[C@H]1c3cc(c(OC)cc3CCN1C)Oc1c(OC)c(OC)cc3c1[C@H](C2)N(C)CC3` gave a parasite growth, % of DMSO control in test [9] of 31.2%. This molecule also had a parasite growth remaining, % of DMSO control (lower = more inhibition) in [10] of 72.6%. The parasite growth, % of control (lower = inhibition) in [11] turned out to be 50.7%.

For the molecule `CC(=O)OC[C@@H]1O[C@@H](n2ccc(=O)[nH]c2=O)[C@H](OC(C)=O)[C@H]1OC(C)=O`, the Potency result in test [12] and in test [14] was “inactive” throughout. Also, the call in test [13] and in test [15] was inactive.

In the case of `CO[C@@H]1[C@@H](OC2OC(C)C(OC3CC(C)(O)C(OC(=O)CC(C)C)C(C)O3)C(N(C)C)C2O)[C@@H](CC=O)C[C@@H](C)C(=O)/C=C\C2O[C@H]2C[C@@H](C)OC(=O)C[C@H]1OC(C)=O` (some centres undefined), the result in test [13] and in test [15] was inactive. Also, the Potency entry in test [14] was “inactive”. Moreover, the Potency in test [16] is 0.0152 µM (active).

As for `CC1(C)CC(=O)c2c(C(F)(F)F)nn(-c3ccc(C(N)=O)c(NC4CCC(OC(=O)CN)CC4)c3)c2C1` (centres undefined), in [17], the Potency entry is “inactive”.

With `CC(C)(C)c1nc2c3cc[nH]c(=O)c3c3cc(F)ccc3c2[nH]1`, the Potency in [16] is 1.71 µM (active).

In the case of `C[C@H]1O[C@@H](O[C@H]2[C@@H](O)C[C@@H](O[C@H]3[C@@H](O)C[C@H](O[C@H]4CC[C@@]5(C)[C@H](CC[C@@H]6[C@@H]5CC[C@]5(C)[C@@H](C7=CC(=O)OC7)CC[C@]65O)C4)O[C@@H]3C)O[C@@H]2C)C[C@H](O)[C@@H]1O`, the Potency result (with Furin (Homo sapiens); in test [19]) was “inactive” each time. In addition, in test [18], the result was inactive. Besides, the Potency in [20] is 0.0537 µM (active).

Turning to `C[C@@H]1O[C@@H](O[C@H]2C[C@@H](O)[C@]3(CO)C4C(CC[C@]3(O)C2)[C@@]2(O)CC[C@H](C3=CC(=O)OC3)[C@@]2(C)C[C@H]4O)[C@H](O)[C@H](O)[C@H]1O` (some centres undefined), the Potency result (with Furin (Homo sapiens); in [21]; in test [19]; in test [22]) was “inactive” each time. The molecule was called inactive in test [18]. Moreover, the Potency in [20] was 0.234 µM (active).

Regarding `COc1ccc(-c2coc3cc(O)cc(O)c3c2=O)cc1`, the Potency result in [23] and in test [24] was “inactive” each time.

In the case of `CNc1ccc2oc(C[C@@H]3OC4(CC[C@@H]3C)O[C@H]([C@@H](C)C(=O)c3ccc[nH]3)[C@H](C)C[C@H]4C)nc2c1C(=O)O` (some centres undefined), the Potency with Furin (Homo sapiens) is 21.5 µM (active); in test [25] it was 19.2 µM (active); in test [26], 24.1 µM (active); in [27], 9.87 µM (active); in test [28] it was 44.7 µM (active). Moreover, the Potency entry in [22] is “inactive”.

The record behind these values is PubChem BioAssay (NCATS).
